# In PubChem BioAssay (NCI):
# “And” between values parts separate entries of the source, which are not always exact repeats. Equal entries are not always repeated. This is part of a sample that, as a whole, favours compounds with a hit. Of some 83,000 tested, about 20% had one in any assay.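 Assay: single dose, 48 h. Readout: percent growth (0 = no net growth; negative = cell death). Active: <10.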 The source made the active and inactive calls.
# Tested on: HL-60(TB) leukemia
# Assay: NCI-60 one-dose screen, 48 h (100 = growth as untreated, 0 = no growth, -100 = all killed)
# Conditions: 10 µM unless noted
row,SMILES,growth
1,O=C(CCl)Nc1ccccc1SCc1cc(Cl)cc2c1OCOC2,49.4% (inactive)
2,N#Cc1ccc(/C=C/C(=O)c2ccccc2)cc1,-15.6% (active) and 17.7% (inactive)
3,NC(=S)c1csc(CCNC(=O)c2ccccc2)n1,89% (inactive)
4,COC(=O)/C=C1/SC(=Nc2cccc(OC)c2)N(CCc2c[nH]c3ccc(O)cc23)C1=O,59.8% (inactive)
5,Cc1c(-n2nnc(-c3nc4ccccc4s3)c2N)c(=O)n(-c2ccccc2)n1C,99.2% (inactive)
6,O=C(/C(=C/c1ccc([N+](=O)[O-])cc1)SCc1ccc(Cl)cc1)c1ccc(F)cc1,59.5% (inactive)
7,Cc1noc(C)c1C(=O)OCc1coc2ccccc2c1=O,12.4% (inactive)
8,Cc1c(C(=O)N[C@@H](Cc2ccccc2)C(=O)C(=O)NCCc2ccccc2)[nH]c2ccccc2c1=O,98% (inactive)
9,Cc1cc(Br)nnc1Br,84.3% (inactive)
10,CCc1ccccc1-n1c(-c2ccc(Cl)cc2)cc(-c2ccc(OC)cc2)c(C#N)c1=O,68.8% (inactive)
11,Cc1c(O)c(N=Nc2ccc(C(=O)O)c(O)c2)c2ccccc2c1O,77.4% (inactive)
12,O=S(=O)(CC(O)(c1ccccc1)c1ccccc1)CC(O)(c1ccccc1)c1ccccc1,108% (inactive)
13,CCC(C)NC(=O)c1ccccc1C (stereo not given),111% (inactive)
14,CCOC(=O)c1cc(-c2cccnc2)nc2c(Cl)cc(Cl)cc12,108% (inactive)
15,O=C(Nc1cccc(C(F)(F)F)c1)Nc1cccc(C(F)(F)F)c1,-27.8% (active)
16,O=C1CCC(N2Cc3c(C#CCCCNC(=O)c4cc5c(o4)C(=O)c4ccccc4C5=O)cccc3C2=O)C(=O)N1 (stereo not given),-1.27% (active)
17,C/C(=N/NC(=O)Cn1c2ccccc2c2ccncc21)c1cccs1,83.5% (inactive)
18,CCN1CCN(CCC(=O)Nc2cccc(-n3cc(-c4ccncc4)c(-c4ccc(Cl)c(OC)c4)n3)c2)CC1,-42.1% (active)
19,COc1ccc(C2=NN(C(=O)c3cc(OC)c(OC)c(OC)c3)C(c3ccc(Cl)cc3)C2)cc1OC (stereo not given),-54% (active)
20,NC(=O)c1cccc(-n2ccc3cc(NC(=O)Nc4ccc(Cl)c(C(F)(F)F)c4)ccc32)n1,99.3% (inactive)

row,SMILES,growth
1,CC(C)C1=C(O)C2=C(C(=O)C1=O)[C@@]1(C)CCCC(C)(C)[C@@H]1CC2,56.4% (inactive)
2,CCN(CC)CCCC(C)N(Cc1ccccc1)CC(O)c1ccc(Cl)cc1 (stereo not given),101% (inactive) and 106% (inactive)
3,CN1CCN(c2ccc(C(=O)Nc3cccc(C#Cc4cccc5[nH]nc(N)c45)c3)cc2C(F)(F)F)CC1,-36.1% (active)
4,CC(C)CCC(=O)[C@@H](C)[C@H]1[C@@H](OC2OCC(O)C(O)C2NS(C)(=O)=O)C[C@H]2[C@@H]3CC=C4C[C@@H](O)CC[C@]4(C)[C@H]3CC[C@]12C (stereo not given in full),7.32% (active)
5,Nc1c(Br)cc(Br)c2c1[nH]c(=O)c1ccccc12,89.8% (inactive)
6,COc1ccc2nc(NC(=O)CSc3nnc4n3S(=O)(=O)c3ccccc3N4C)sc2c1,53.8% (inactive)
7,CCOC(=O)C1CCCN1C(=O)C1(NC(C)=O)CCCC1 (stereo not given),98.4% (inactive)
8,O=C1C=CC(=O)N1c1ccc(N2C(=O)C=CC2=O)cc1,-50.6% (active)
9,CCOC(=O)c1nn(C2CCCCO2)c2ccc(NC(=O)CN3CCOCC3)cc12 (stereo not given),97% (inactive)
10,Fc1cc(C2=NNC(c3ccc[nH]3)C2)ccc1-n1ccc(C(F)(F)F)n1 (stereo not given),55.3% (inactive)
11,COc1ccc(/C=N/C2=C(C#N)C(c3ccccc3[N+](=O)[O-])c3ccc4ccccc4c3O2)cc1 (stereo not given),100% (inactive)
12,COc1cc2c(cc1OCCCCCn1c3ccccc3c3ccccc31)N=C[C@@H]1CCCN1C2=O,-46.7% (active)
13,NC(=S)Cc1ccccc1,99.1% (inactive)
14,CC(C)(C)n1cc(-c2ccnc(NCCCNS(=O)(=O)c3ccc(Cl)cc3)c2)c(-c2cccc(F)c2)n1,85.8% (inactive)
15,COc1c(B(O)O)cccc1-c1nc2c(F)cc3n[nH]c(C)c3c2c2c1CCCC2,6.65% (active)
16,COc1c(B(O)O)cccc1-c1nc2ccc3n[nH]c(F)c3c2c2c1CCCC2,20% (inactive)
17,Clc1ccc2nc(Cl)c3ccccc3c2c1,92.3% (inactive)
18,O/N=C(/c1ccccc1)c1ccc2c3c(cccc13)CC2,86.9% (inactive) and 101% (inactive)
19,Fc1ccc(-c2nn(-c3ccccc3)cc2-c2nc3ccccc3o2)cc1,77.3% (inactive)
20,CC(=O)Nc1ccc2c(c1)c(NC(C)=O)nn2C(=O)Nc1ccc(Cc2ccccc2)cc1,93.1% (inactive)
